Screening results (PubChem)
Shiga inhibitor: blocks Shiga toxin action in Vero cells. Vero cells, Shiga toxin protein synthesis inhibition reporter. inhibition, % at 38.7 µM. 290,000 compounds, 9.2% hits. AID 2315; in the data active = inhibition mostly above about 28%, no sharp cut-off; inactive = mostly below about 43%; note: 0% is about no effect
Sm TGR inh: inhibitors of Schistosoma mansoni thioredoxin glutathione reductase; Q962Y6; purified TGR, DTNB reduction, TNB absorbance 405 nm; Potency, µM (doses to about 114 µM), for the others: top-dose activity change, negative = inhibition, most hits filed as inhibitors; 360,000 compounds, 3% hits; AID 485364; note: potency is the fitted concentration of half-maximal effect; % is set by controls: 0 for no effect and ±100 for the full control effect; nearly all actives have a fitted effect of over 60% in size
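TGR 20 nM + NADPH 100 uM (dispensed conc.), cpd preinc 15 min RT; start with NADPH (500 uM addition) then DTNB (15 mM addition). Kinetic TNB absorbance, 405 nm filter. Four-parameter Hill fit across titration.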
LmPK inhibitor: blocks Leishmania mexicana pyruvate kinase activity; Potency, µM (titrated, usually from 57.5 µM), for the others: at the top dose activity change, negative = inhibition, usual class: inhibitors; Q27686; 290,000 compounds, 0.37% hits; purified LmPK, Kinase-Glo ATP luminescence, 1 h; note: potency is the fitted concentration of half-maximal effect; % is set by controls: 0 for no effect and ±100 for the full control effect
Target sequence (Q27686 whole entry, looked up): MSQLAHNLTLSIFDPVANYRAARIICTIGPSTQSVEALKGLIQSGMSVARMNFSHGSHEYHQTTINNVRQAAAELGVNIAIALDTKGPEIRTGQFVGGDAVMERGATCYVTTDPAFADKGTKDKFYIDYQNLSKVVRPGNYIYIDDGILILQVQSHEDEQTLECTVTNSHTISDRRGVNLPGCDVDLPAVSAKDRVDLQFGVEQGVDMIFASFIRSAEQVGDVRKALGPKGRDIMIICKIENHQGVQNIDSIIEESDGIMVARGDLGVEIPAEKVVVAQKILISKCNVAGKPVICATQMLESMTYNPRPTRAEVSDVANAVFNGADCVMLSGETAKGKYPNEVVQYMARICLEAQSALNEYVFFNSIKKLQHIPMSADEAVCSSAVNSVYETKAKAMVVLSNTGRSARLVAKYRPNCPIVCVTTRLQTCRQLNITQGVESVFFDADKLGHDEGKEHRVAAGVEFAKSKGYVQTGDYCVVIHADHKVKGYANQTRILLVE
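Screened at intermediate enzyme activity to detect both inhibitors and activators: LmPK at 0.1 nM, with a 0.5 nM enzyme column as activation reference. PEP 0.5 mM, ADP 0.1 mM; ATP detected by luminescence after 1 h.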
FBPA Giardia inh: blocks Giardia fructose-bisphosphate aldolase activity | A8B2U2 | purified Giardia FBPA | Potency, µM (top dose mostly 59.6 µM), for inactives: at the highest dose activity, negative = inhibition, actives largely listed as inhibitors | 290,000 compounds, 0.71% hits; note: potency is the fitted concentration of half-maximal effect; % is set by controls: 0 for no effect and ±100 for the full control effect; nearly all actives have a fitted effect of over 55% in size
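Giardia FBPA (40 nM reagent) was preincubated 10 min at RT with compound (up to 57.5 uM final), then substrate plus GAPDH/TPI/NAD/arsenate coupling system with diaphorase/resazurin was added; resorufin fluorescence (525/598 nm) was read after 20 min.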
TbPYK inhibitor: blocks Trypanosoma brucei pyruvate kinase; 410,000 compounds, 0.12% hits; AID 624173; Q57TT1; TbPYK enzyme, Kinase-Glo Plus ATP luminescence, 45 min; Potency, µM (top dose mostly 76.8 µM), for the others: at the top dose activity, negative = inhibition, usual class: inhibitors; note: potency is the fitted concentration of half-maximal effect; % is set by controls: 0 for no effect and ±100 for the full control effect; nearly all actives have a fitted effect of over 50% in size
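Quantitative HTS: titrated library compounds versus trypanosomal pyruvate kinase in TEA buffer (pH 7.2) containing KCl, MgCl2, BSA and Tween-20. Reactions were initiated with ADP, 130 uM final. Kinase-Glo Plus luminescence was read after 45 min at RT.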
Cycloheximide cs: affects cycloheximide protein synthesis inhibition readout, counter-screen; cell reporter, cycloheximide protein synthesis inhibition counterscreen; 300,000 compounds, 12% hits; max response, %; in the data active = max response mostly above about 13%, no sharp cut-off; inactive = mostly below about 14%; note: read at 38.3 µM for the half of the compounds with a filed dose; 0% is about no effect
* marks the source's active call; other numbers are inactive results; [ ] = dose if it differs, or a comment. This excerpt belongs to a sample that is enriched for hits. Unless noted, calls come from the whole dose curve; as a rule, active = well fitted curve in the direction sought with a large enough effect; inconclusive = small, poorly fitted or top-dose-only effect, or another doubt; inactive = no such curve, though single readings can be large; an effect the other way counts as inactive or inconclusive.

COC(=O)N[C@H](C[N+](=O)[O-])C(C)(C)C was read as FBPA Giardia inh -1%.
`COc1cc(/C=N/OCC(=O)Nc2ccc(OC(F)F)cc2)ccc1OCc1ccccc1` gave Shiga inhibitor 22, Sm TGR inh 6%, LmPK inhibitor -1%, FBPA Giardia inh -4%, TbPYK inhibitor -9% and Cycloheximide cs 45*.
Screening CCCOc1ccc(-c2cnc(SCC(N)=O)nc2N)cc1 returned Shiga inhibitor 22, Sm TGR inh -2%, LmPK inhibitor -2%, FBPA Giardia inh 2%, TbPYK inhibitor 0% and Cycloheximide cs 14.
For CN1C/C(=C\c2ccc(N3CCOCC3)cc2)C(=O)/C(=C/c2ccc(N3CCOCC3)cc2)C1 the results were Shiga inhibitor -1, Sm TGR inh inconclusive, LmPK inhibitor 3%, FBPA Giardia inh -29%, TbPYK inhibitor -3% and Cycloheximide cs 6.
Screening Cc1cccc(-n2ncc3c(NCCCn4ccnc4)ncnc32)c1 returned Shiga inhibitor 74*, Sm TGR inh 5%, LmPK inhibitor 2%, FBPA Giardia inh -4%, TbPYK inhibitor -1% and Cycloheximide cs 62*.
For COCCCNc1oc(-c2ccccc2Cl)nc1C#N the results were Shiga inhibitor 52, Sm TGR inh 1%, LmPK inhibitor 2%, FBPA Giardia inh 3%, TbPYK inhibitor -4% and Cycloheximide cs 15*.
Screening N/C(=N\OC(=O)c1cc(Cl)ccc1Cl)c1ccncc1 returned Shiga inhibitor 74*, Sm TGR inh -5%, LmPK inhibitor -2%, FBPA Giardia inh 6%, TbPYK inhibitor 0% and Cycloheximide cs 27*.
O=C(Cc1ccc(F)cc1)NC1CCS(=O)(=O)C1 (centres undefined) was read as Sm TGR inh 6% and TbPYK inhibitor 2%.
`CCN1CCN(CCCNC(=O)c2ccc3nc(Cc4ccc(OC)cc4)oc3c2)CC1` gave Sm TGR inh 44% and TbPYK inhibitor -6%.
O=C(c1cc(Br)c(Br)s1)N1CCc2ccccc2C1 was read as TbPYK inhibitor 0%.
Cc1ccc(N2C(=O)c3ccccc3C2C(=O)c2cc(C)ccc2O)cc1 (centres undefined) was read as Shiga inhibitor active, Sm TGR inh inconclusive, LmPK inhibitor -1%, FBPA Giardia inh -11%, TbPYK inhibitor -2% and Cycloheximide cs 40*.
O=C(OCC(=O)N1CCCC1)c1ccccc1O was read as Shiga inhibitor 103*, Sm TGR inh 0%, LmPK inhibitor -9%, FBPA Giardia inh 5%, TbPYK inhibitor -1% and Cycloheximide cs 54*.
Screening C#CCOc1ccc(-c2nnc(Nc3ccc(NC(C)=O)cc3)c3ccccc23)cc1 returned Sm TGR inh 6% and TbPYK inhibitor -7%.
`Cc1cccc(NC(=O)CS(=O)(=O)c2nc(-c3ccccc3)cn2-c2cccc(Cl)c2)c1C` gave Sm TGR inh -2% and TbPYK inhibitor 0%.
Screening O=C(NC1CC1)c1ccc2c(Cl)c3c(nc2c1)CCCC3 returned Shiga inhibitor 68*, Sm TGR inh inconclusive, LmPK inhibitor -4%, FBPA Giardia inh -3%, TbPYK inhibitor -1% and Cycloheximide cs 23*.
`CN(C)/C=C1\Oc2ccc3ccccc3c2C1=O` gave Shiga inhibitor 116*, Sm TGR inh 2%, LmPK inhibitor -8%, FBPA Giardia inh inconclusive, TbPYK inhibitor -6% and Cycloheximide cs 34*.
O=C(Cn1cccc1C(=O)c1ccccc1)NCc1ccc(F)cc1 was read as Shiga inhibitor 9, Sm TGR inh -13%, LmPK inhibitor -7%, FBPA Giardia inh 3%, TbPYK inhibitor -6% and Cycloheximide cs 16*.
`C/C(=N\Nc1cccc([N+](=O)[O-])c1)c1cc2ccccc2o1` gave Shiga inhibitor 44*, Sm TGR inh -11%, LmPK inhibitor 4%, FBPA Giardia inh -4%, TbPYK inhibitor -8% and Cycloheximide cs 40*.
O=C(Nc1ccc(NC(=O)c2cc3ccccc3o2)cc1)c1ccco1 was read as Shiga inhibitor 42, Sm TGR inh 9%, LmPK inhibitor -1%, FBPA Giardia inh 0%, TbPYK inhibitor 0% and Cycloheximide cs 1.
COc1ccc(-c2nc(NC(C)=O)sc2-c2ccc(OC)cc2)cc1 was read as Shiga inhibitor 37, Sm TGR inh 7%, LmPK inhibitor 9%, FBPA Giardia inh 4%, TbPYK inhibitor -5% and Cycloheximide cs 0.
For CCN1CCN(C2=C(NS(=O)(=O)c3ccc(Br)cc3)C(=O)c3ccccc3C2=O)CC1 the results were Shiga inhibitor 22, Sm TGR inh 45µM*, LmPK inhibitor 0%, TbPYK inhibitor -10% and Cycloheximide cs 14.
Screening Fc1ccc(-c2nc3c(Cl)cc(C(F)(F)F)cn3c2Cl)cc1 returned Shiga inhibitor active, Sm TGR inh -3%, LmPK inhibitor 1%, FBPA Giardia inh 1%, TbPYK inhibitor -1% and Cycloheximide cs 32*.
C=CCn1c(O)c(N=Nc2ccccc2O)c2ccccc21 was read as Sm TGR inh -32% and TbPYK inhibitor -15%.
For O=C(c1cnccn1)N1CCC2(CCCN(c3cccc(-c4ccccc4)c3)C2)CC1 the results were FBPA Giardia inh -6% and TbPYK inhibitor 12%.
Screening COc1ccc(/C=N/OCC(=O)Nc2nc3ccccc3s2)cc1 returned Shiga inhibitor active, Sm TGR inh -3%, LmPK inhibitor -2%, FBPA Giardia inh 0%, TbPYK inhibitor -2% and Cycloheximide cs 34*.
CCOc1cc(/C=C/c2ccc3cccc([N+](=O)[O-])c3n2)ccc1OCC(=O)N(C)C was read as Shiga inhibitor 10, Sm TGR inh -7%, LmPK inhibitor 3%, FBPA Giardia inh -28%, TbPYK inhibitor -1% and Cycloheximide cs 3.
For CC(=O)OCC1(C)CN(c2ccccc2)N(C(C)=O)C1=O (centres undefined) the results were Shiga inhibitor 23, Sm TGR inh 0%, LmPK inhibitor -7%, FBPA Giardia inh -8%, TbPYK inhibitor -2% and Cycloheximide cs 8.
`Cc1ccccc1NC(=O)COC(=O)c1ccc2c(c1)OCCO2` gave Sm TGR inh 3% and TbPYK inhibitor 4%.
For O=C(Nc1ccc(F)cc1)C(=O)c1c(O)[nH]c2ccc([N+](=O)[O-])cc12 the results were Shiga inhibitor 26, Sm TGR inh inconclusive, LmPK inhibitor -1%, FBPA Giardia inh inconclusive, TbPYK inhibitor 5% and Cycloheximide cs 19*.
For N/C(=N\OC(=O)c1ccccc1Cl)c1ccncc1 the results were Shiga inhibitor 71*, Sm TGR inh 4%, LmPK inhibitor 1%, FBPA Giardia inh -9%, TbPYK inhibitor -1% and Cycloheximide cs 17*.
O=C(NCCSCc1cccc(Cl)c1)C1CCN(S(=O)(=O)Cc2ccccc2)CC1 was read as Sm TGR inh -9% and TbPYK inhibitor 2%.
